Measured values from publication PMC4336329 (PLoS ONE, 2015).
The whole screen tested about 310,000 compounds, of which about 14,000 (4.5%) showed an effect of 50% or more. Effects have a minus sign here. The entries come from a sample that favours strong results as a whole.

molecular target: human ether-à-go-go-related gene (hERG) potassium channel (human, UniProt Q12809); assay: primary screen, population patch clamp on CHO cells stably expressing hERG; higher = less effect of the substance
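Further: peak tail current of the secondary pulse compared with the same well before compound.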

Chain of human ether-à-go-go-related gene (hERG) potassium channel (Q12809 whole entry, looked up): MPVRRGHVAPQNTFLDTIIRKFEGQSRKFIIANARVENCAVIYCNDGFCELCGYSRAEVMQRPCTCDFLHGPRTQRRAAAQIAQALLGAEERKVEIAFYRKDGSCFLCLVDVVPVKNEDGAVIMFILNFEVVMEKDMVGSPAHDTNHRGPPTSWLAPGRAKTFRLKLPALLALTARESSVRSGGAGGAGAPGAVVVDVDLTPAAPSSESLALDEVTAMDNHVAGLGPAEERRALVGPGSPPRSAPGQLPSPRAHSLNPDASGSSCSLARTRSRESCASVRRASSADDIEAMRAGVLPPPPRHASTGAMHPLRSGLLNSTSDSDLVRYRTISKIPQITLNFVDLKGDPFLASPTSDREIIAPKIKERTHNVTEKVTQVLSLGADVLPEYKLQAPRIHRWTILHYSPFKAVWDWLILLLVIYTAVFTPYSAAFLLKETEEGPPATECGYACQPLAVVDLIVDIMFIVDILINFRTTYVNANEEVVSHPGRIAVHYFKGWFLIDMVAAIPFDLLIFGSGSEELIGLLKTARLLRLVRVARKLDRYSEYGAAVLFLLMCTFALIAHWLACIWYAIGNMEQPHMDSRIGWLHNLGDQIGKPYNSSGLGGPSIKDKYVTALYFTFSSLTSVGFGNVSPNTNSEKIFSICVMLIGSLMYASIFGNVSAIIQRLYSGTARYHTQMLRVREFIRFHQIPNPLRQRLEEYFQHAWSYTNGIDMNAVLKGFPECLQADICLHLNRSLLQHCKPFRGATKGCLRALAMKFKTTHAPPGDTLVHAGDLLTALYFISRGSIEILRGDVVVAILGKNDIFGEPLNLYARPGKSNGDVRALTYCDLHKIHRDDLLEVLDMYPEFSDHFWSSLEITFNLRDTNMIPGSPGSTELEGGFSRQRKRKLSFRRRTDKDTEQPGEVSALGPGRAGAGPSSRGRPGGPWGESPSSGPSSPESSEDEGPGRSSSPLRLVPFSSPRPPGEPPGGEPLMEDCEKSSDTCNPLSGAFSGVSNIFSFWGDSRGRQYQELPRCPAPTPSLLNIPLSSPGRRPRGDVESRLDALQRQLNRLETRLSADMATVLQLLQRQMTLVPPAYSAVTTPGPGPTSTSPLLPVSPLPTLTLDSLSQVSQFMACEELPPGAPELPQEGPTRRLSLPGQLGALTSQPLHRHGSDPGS

Row | Compound | hERG current change (%, negative = inhibition) at 10uM [%]
1 | Nc1ncc([N+](=O)[O-])cc1S(=O)(=O)c1ccccc1 | 8.32
2 | CN(C)CCNc1nc(S(=O)(=O)c2ccccc2)c(Cl)s1 | -56.2
3 | CCN(CC)S(=O)(=O)c1ccc(N2CCCCC2)c(C(=O)Nc2ccccc2N2CCOCC2)c1 | -51.1
4 | O=C1Nc2ccc(S(=O)(=O)NCc3ccco3)c3cccc1c23 | -16.2
5 | O=C(NCCc1ccc(F)cc1)C(=O)NCC1CCCN1S(=O)(=O)c1ccccc1 (stereo not drawn) | -61.7
6 | CCOc1cc(/C=C2/C(=O)ON=C2C)ccc1OCc1ccccc1F | 10.6
7 | O=C(c1ccccc1)N1CCN(C2c3cccc4cccc(c34)C2NS(=O)(=O)c2ccccc2)CC1 (stereo not drawn) | -21.9
8 | Cc1cc(NC(=O)CN2C(=O)CC(c3ccco3)Sc3ccccc32)no1 (stereo not drawn) | -61.8
9 | Cl.Clc1ccccc1CSC1=NCCCN1 | 0.0434
10 | COc1ccc(C(=O)N2CCC(C(=O)N3CCN(Cc4ccccc4)CC3)CC2)cc1 | -9.58
11 | COc1ccc(S(=O)(=O)NCC(c2cccnc2)N2CCN(C)CC2)cc1C (stereo not drawn) | -62.9
12 | CC1CCCCN1Cc1ccc(N)cc1 (stereo not drawn) | 12.7
13 | CCCCCCCCCCC[N+](C)(C)CC/C=C1/c2ccccc2Sc2ccc(Cl)cc21.[Br-] | -32.8
14 | Cc1noc(C)c1S(=O)(=O)N1CCC(C(=O)N2CCN(c3ccccc3Cl)CC2)CC1 | -13.6
15 | CCCNC(=O)C(=O)Nc1ccc2c(c1)N(S(=O)(=O)c1cccs1)CCC2 | -33.6
16 | O=C(Nc1nccs1)c1ccc(F)c(S(=O)(=O)N2CCOCC2)c1 | -18.8
17 | COc1ccc(N2CCN(C(=O)c3ccc(OCc4c(C)noc4C)c(OC)c3)CC2)cc1 | 6.01
18 | O=C(NC(=S)N1CCN(c2ccc(Cl)cc2[N+](=O)[O-])CC1)c1cccs1 | -30
19 | CC(C)CC(=O)N1CCN(Cc2cccc(Cl)c2)CC1 | 7.42
20 | CCOC(=O)N1CCN(S(=O)(=O)c2c[nH]c(C(=O)OC)c2)CC1 | 12
21 | COc1ccc(CN(C)C(=O)COC(=O)c2c(-c3ccccc3Cl)noc2C)cc1 | -15.1

Row | Compound | hERG current change (%, negative = inhibition) at 10uM [%]
22 | CCOc1ccc(OCC)c(NC(=O)C2CCN(S(=O)(=O)c3cccnc3)CC2)c1 | -29.9
23 | COc1ccc(C(=O)NC(=S)Nc2ccc(N3CCN(C(C)=O)CC3)cc2)cc1[N+](=O)[O-] | -2.14
24 | Cc1cccc2cc(CN(CCN(C)C)C(=S)NCc3ccco3)c(=O)[nH]c12 | -38.9
25 | CCN(CC)c1ccc(/C=N/Nc2nc(C)cc(=O)[nH]2)cc1 | -20.5
26 | COc1ccc(CCNC(=O)CS(=O)(=O)Cc2nc(-c3ccccc3Cl)oc2C)cc1OC | -3.23
27 | Cc1cc(/C=C2/C(=O)N(C)C(=S)N2C)ccc1N1CCCC1 | 7.27
28 | N#CC(C#N)=CN=c1ccn(Cc2ccc(Cl)cc2Cl)cc1 | 7.39
29 | CCOC(=O)C1CCN(Cc2ccc(-c3ccccc3)cc2)CC1 | -28.8
30 | COc1cc(OC)cc(C(=O)NC2CCCN(Cc3ccc(Cl)cc3)C2)c1 (stereo not drawn) | -37.1
31 | CCN(CC)S(=O)(=O)c1ccc(NC(=O)Cn2cnc3ccccc3c2=O)cc1 | -32.8
32 | Cn1cc(C(=O)OCC(=O)NC2CCCC2)c2ccccc21 | 7.9
33 | Cc1ccc(S(=O)(=O)CCc2nc3ccccc3[nH]2)cc1 | -17.6
34 | O=C(CSC(=S)N1CCCC1)N1CCN(S(=O)(=O)c2cccc([N+](=O)[O-])c2)CC1 | 5.69
35 | C=CCC1(CC=C)CCCN1Cc1nc(COc2ccccc2)no1 | -11.5
36 | CCN(CC)CCn1c2c(c(SCC(=O)NCc3ccccc3)nc1=O)CCC2 | -38.7
37 | CCOC(=O)c1c(C)nc(-c2ccccc2)nc1NC(=O)CC | 1.29
38 | CNC(=S)N/N=C(\C)c1ccc2c(c1)OCCO2 | 9.21
39 | CC(=O)OC[C@H]1O[C@@H](Sc2cccc3cccnc23)[C@H](OC(C)=O)[C@@H](OC(C)=O)[C@@H]1OC(C)=O | -11.4
40 | COc1ccc(CNC(=O)CSc2ccc(Br)cc2)cc1OC | -63.1
41 | CCCN(Cc1nnc(-c2ccccc2Cl)o1)C(=O)c1oc2ccccc2c1C | -13.1
42 | O=C(O)c1nn(-c2cccc(Cl)c2)c(=O)cc1O | 4.44

Row | Compound | hERG current change (%, negative = inhibition) at 10uM [%]
43 | Cc1ccc(C2(C)NC(=O)N(CC(=O)N3CCN(S(=O)(=O)c4cccs4)CC3)C2=O)cc1 (stereo not drawn) | -31.9
44 | CCN(CC)C1=NC=CC(c2ccccc2)=CC1C (stereo not drawn) | -55.1
45 | CCN1CCN(c2nc(Nc3ccccc3)nc(N)c2[N+](=O)[O-])CC1 | -63
46 | O=C1c2oc3ccc(Cl)cc3c(=O)c2C(c2cccc(Br)c2)N1CCO (stereo not drawn) | -13.1
47 | Cc1ccc(-c2csc(NC(=S)NC(=O)c3cc4ccccc4o3)n2)cc1 | 7.09
48 | CCOC(=O)C1=C(C)OC(N)=C(C#N)C1c1cccs1 (stereo not drawn) | 8.62
49 | CCOCCCN1C(=O)C2C(C(=O)Nc3ccc(OCC)cc3)C3C=CC2(O3)C1C(=O)NC1CCCCC1 (stereo not drawn) | -72.8
50 | O=C(CN1CCN(C(=O)c2ccco2)CC1)Nc1ccccc1-c1ccccc1 | -50.5
51 | CC1=C(C#N)C(c2ccccc2)C2=C(N1)c1ccccc1C2=O (stereo not drawn) | 1.22
52 | O=C(Nc1ccnn1C1CCN(C2CCCC2)CC1)c1ccccc1Cl | -45
53 | CCNCc1ccc(OCc2ccccc2F)c(OC)c1.Cl | -11
54 | CCOC(=O)C1CCN(S(=O)(=O)c2ccc(OC)c(Cl)c2)CC1 | 9.79
55 | O=C(Nc1cc(Oc2ccc(Cl)cc2)cc([N+](=O)[O-])c1)c1ccco1 | 15
56 | COCCCNC(=O)CS(=O)(=O)Cc1nc(-c2cccc(OC)c2)oc1C | 7.73
57 | COc1ccccc1NC(=O)CSc1nc(=O)n(CCN(C)C)c2c1CCCC2 | -40.4
58 | CN(C)Cc1c(O)ccc2c(=O)c(-c3ccc(Cl)cc3)coc12 | -9.92
59 | CN(CCC(=O)Nc1ccc(Cl)cc1)Cc1ccccc1.Cl | -39.9
60 | Cc1ccc(NP(=O)(c2ccccc2)c2nc3ccccc3s2)cc1 (stereo not drawn) | 3.27
61 | O=C(COC(=O)/C=C/c1ccc(Cl)cc1)NC1CCCCCC1 | -1.22
62 | CC(C)CNC(=O)C(=O)NCCCN1CCOCC1 | -61.6
63 | CC(C)OC(=O)c1cc(C(=O)c2cc(F)ccc2O)coc1=N | -7.34

Row | Compound | hERG current change (%, negative = inhibition) at 10uM [%]
64 | CC(=O)Nc1ccc(Nc2nc(C)nc3c2oc2ccccc23)cc1 | 13.4
65 | COc1cc(/C=C(/C(=O)c2cccs2)c2nc3ccccc3[nH]2)ccc1O | -22.2
66 | CN(C)C(CNS(=O)(=O)c1ccc(Br)cc1)c1cccnc1 (stereo not drawn) | -11.3
67 | COc1ccc(-n2cc(CN(C)Cc3n[nH]c(=O)[nH]3)c(-c3cccc(F)c3)n2)cc1 | -15.4
68 | CCOC(=O)c1cnn(-c2nc(CC)nc3sc4c(c23)CCC4)c1N | 8.44
69 | CN(C)C1(CNC(=O)C2CCN(S(=O)(=O)c3ccccc3C(F)(F)F)CC2)CCCCC1 | -29.8
70 | CCN(C(=O)COC(=O)C1CCN(S(=O)(=O)c2ccc3c(c2)OCCO3)CC1)C1CCCCC1 | -2.31
71 | CCCNC(=O)c1ccccc1N1CCN(CCCCN2C(=O)C3CCCCN3C2=O)CC1.Cl.O (stereo not drawn) | -33.5
72 | COc1ccc2[nH]c3c(c2c1)CCN1C(=O)N([C@@H](C)C(=O)NCc2ccccc2)C(=O)[C@]31C | 2.42
73 | COc1ccc(C(=O)Nc2ccc(Cl)cc2C(=O)NCCO)cc1 | -53.8
74 | CCN(C(=O)c1cccs1)c1nc(-c2ccc(OC)cc2)cs1 | 23.1
75 | COc1ccc(/C=C/C(=O)Oc2ccc(C)cc2)cc1 | -14.4
76 | O=C(Nc1ccccc1)c1cccc(S(=O)(=O)N2CCCCC2)c1 | 0.607
77 | COc1cc2ccccc2cc1C(=O)OCC(=O)N(C)c1c(N)n(Cc2ccccc2)c(=O)[nH]c1=O | 3.29
78 | Cc1ccc(C(O)(c2ccc(C)c(C)c2)C2CN3CCC2CC3)cc1C.Cl (stereo not drawn) | -67.6
79 | COc1ccc(-n2cc(CNCC3CC(=O)N(C4CC4)C3)c(-c3ccccc3Cl)n2)cc1 (stereo not drawn) | -13.4
80 | COc1ccccc1N1CCN(CC(O)COc2cccc3ccccc23)CC1.Cl (stereo not drawn) | -68.3
81 | Cc1ccc(-n2c(C)cc(/C=N/Nc3ccc([N+](=O)[O-])cn3)c2C)cc1 | -4.67
